# Tested on: THRa:RXRa (NR concentration 90 nM, RXRa partner concentration 90 nM)
# Experiment: PBM binding z-score (relative to random genomic background probes); higher = stronger binding; sequences stand for … in GC…GCGATTGACAGCGTAGAATGAAGG
# Summary of the method: (§1)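 For binding z-scores, the reference was random background probes on custom Agilent 4×180K protein-binding microarrays. These arrays were incubated 1 h with ligand-free nuclear receptor dimers in PBS pH 7.4, 2% milk, 0.02% Triton X-100, 1 mM DTT, 0.2 mg/mL BSA and 0.4 mg/ml salmon testes DNA. Fluorescence was scanned after antibody detection of each partner (one per run) and regression-normalized.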
row,Sequence,PBM binding z-score
1,ACTCGGAGGACAATGGTCAGAGCTACGCCAGTGA,0.235
2,TCATATAGGTAAATGCTAGGCGAAAGTCCGATCT,0.231
3,CCTCAAAGTTCAACTAAGGTAACGTAAAGCACGC,5.29
4,TCATATAGCTAAAGGTGAAAGTCGAACGATATGA,1.18
5,TCGAGTAGGTGAGGGGCATTCAGAATGGCGTCGA,0.268
6,TCATAGAGGTAATACAGGTGAAAGTCGGCATCTA,1.4
7,TATATTAGTTGATTAGGGCAACCGAAACAGCGGA,0.944
8,ACTAGTTGGTCAGCTGAGGTCACACGCAATTCGG,5
9,CGAACTAGGTCAGAACAGGACAGCGAAGGATGAT,3.82
10,CGTCCAAGGTCAATGCTAGGTTAGTGAAAGCATT,3.91
11,AGTCAAAGTTCATTAGGTAACGTAAGATTCAGCT,2.59
12,CCTAATAGTTGACCATAAGGGCAACCGAAGCTCG,2.02
13,CAAACTAGTTCACAGAGGTCAAAGTCCGTGCGTA,4.01
14,CCGACTGGGGCAAAAGGTTACCATAAGCCAGCCC,1.44
15,TCTTGTAGATCAACAGGAGCTTAAGAAAGATCGA,-0.552
16,ACAGACAGGTGAGTGAATGTAACTCAGCTGGACG,0.0176
17,ATTATTAGTTGAGACGAGGGCAACCGATAGGTTG,2.79
18,AGAATGAGGATATACGTAGATCAGGGAAGAAAGT,0.415

# Tested on: THRa homodimer (NR concentration 90 nM)
# Experiment: as above
# Summary of the method: as §1
row,Sequence,PBM binding z-score
1,AATACAGGGTCATCGTAGGCCAGAGTTCGCACAG,1.65
2,CCTATTAGTTGACCATAAGGGAAACCGAAGCTCG,0.494
3,CCGAGCAGGCCAGGGTCACTCAAGCATTTCGCTT,1.02
4,CTCGAAAGGTCGTGCTCAGGTGTGTATACCAAAC,0.4
5,CCTCGGAGGACAACACGAGGTCAGAGCTGCCAGA,2.8
6,TCTGCTAGGTCAGTTGGTCAGCAAACGAGCTGCC,-0.0215
7,GCATATAGGTAATACAAGGTGAAAGTACGATTGT,0.806
8,ATCTCTAGGTACAAGTTCAGTGAATCCCGAGGAT,0.457
9,ATCGAAAGATCGAAGGTGAGTATACCCACCCGAA,-0.601
10,CCTAGCAGGCCAATCTGGGTCACTGAAGGCTTGA,0.399
11,CCAGACAGGTGAAAGGTAACTCATTCTGGTACGC,0.167
12,ATCTCTAGGTAACACTCAGTTCAGTGAAGAACGC,1.38
13,ACTTACGGGTCAAAGAGGTTATAGCACGCGTATA,0.218
14,CCTATTAGTTGACGATAAGGGCAACCGAAGCTCG,0.591
15,GCTTACGGGTCAAAGGATATAGCATGAATAGAAT,-0.222
16,ACAGACAGCTGATGAAGGTAACTCAGGCTATCAT,-0.25
17,GGAACGAGGGCAAAGTTGATAGCGTCTGTCGACG,-0.194
18,TTACCAAGGTGAAGATCGTTGATCCCTCTGTAGA,0.0556
19,TATTGTAGATCAAGCAGGTTAAGAAAGCCTGAGT,-0.434
20,CCTCGGAGGACAGAAGGTCAGTGCTGTCCGCTTT,-0.0278

row,Sequence,PBM binding z-score
1,GCTATTAGTTGAAAGGGCAACAGAATGATTCTCG,-0.526
2,TAGCCTAGGTCATTGGCCAGTATACCACGCGAAC,0.992
3,ACTCGGAGGACAATGGTCAGAGCTACGCCAGTGA,-0.526
4,TCATATAGGTAAATGCTAGGCGAAAGTCCGATCT,0.0597
5,CCTCAAAGTTCAACTAAGGTAACGTAAAGCACGC,2.38
6,TCATATAGCTAAAGGTGAAAGTCGAACGATATGA,-0.427
7,TCGAGTAGGTGAGGGGCATTCAGAATGGCGTCGA,-0.559
8,TCATAGAGGTAATACAGGTGAAAGTCGGCATCTA,-0.345
9,TATATTAGTTGATTAGGGCAACCGAAACAGCGGA,0.495
10,ACTAGTTGGTCAGCTGAGGTCACACGCAATTCGG,5.12
11,CGAACTAGGTCAGAACAGGACAGCGAAGGATGAT,0.236
12,CGTCCAAGGTCAATGCTAGGTTAGTGAAAGCATT,2.27
13,AGTCAAAGTTCATTAGGTAACGTAAGATTCAGCT,0.801
14,CCTAATAGTTGACCATAAGGGCAACCGAAGCTCG,0.988
15,CAAACTAGTTCACAGAGGTCAAAGTCCGTGCGTA,1.93
16,CCGACTGGGGCAAAAGGTTACCATAAGCCAGCCC,-0.187
17,TCTTGTAGATCAACAGGAGCTTAAGAAAGATCGA,-1.65
18,ACAGACAGGTGAGTGAATGTAACTCAGCTGGACG,-0.644
19,ATTATTAGTTGAGACGAGGGCAACCGATAGGTTG,0.878
20,AGAATGAGGATATACGTAGATCAGGGAAGAAAGT,-0.039

# Tested on: VDR:RXRa (NR concentration 270 nM, RXRa partner concentration 90 nM)
# Experiment: as above
# Summary of the method: as §1
row,Sequence,PBM binding z-score
1,AATACAGGGTCATCGTAGGCCAGAGTTCGCACAG,5.79
2,CCTATTAGTTGACCATAAGGGAAACCGAAGCTCG,0.226
3,CTCGAAAGGTCGTGCTCAGGTGTGTATACCAAAC,3.31
4,CCTCGGAGGACAACACGAGGTCAGAGCTGCCAGA,2.72
5,TCTGCTAGGTCAGTTGGTCAGCAAACGAGCTGCC,0.276
6,GCATATAGGTAATACAAGGTGAAAGTACGATTGT,0.62
7,ATCTCTAGGTACAAGTTCAGTGAATCCCGAGGAT,1.96
8,ATCGAAAGATCGAAGGTGAGTATACCCACCCGAA,0.0219
9,CCTAGCAGGCCAATCTGGGTCACTGAAGGCTTGA,0.552
10,CCAGACAGGTGAAAGGTAACTCATTCTGGTACGC,0.817
11,ATCTCTAGGTAACACTCAGTTCAGTGAAGAACGC,1.97
12,CCTATTAGTTGACGATAAGGGCAACCGAAGCTCG,0.128
13,GCTTACGGGTCAAAGGATATAGCATGAATAGAAT,3.16
14,ACAGACAGCTGATGAAGGTAACTCAGGCTATCAT,-0.282
15,GGAACGAGGGCAAAGTTGATAGCGTCTGTCGACG,1.39
16,TTACCAAGGTGAAGATCGTTGATCCCTCTGTAGA,-0.031
17,CCTCGGAGGACAGAAGGTCAGTGCTGTCCGCTTT,0.863
18,GCTATTAGTTGAAAGGGCAACAGAATGATTCTCG,0.688

row,Sequence,PBM binding z-score
1,TAGCCTAGGTCATTGGCCAGTATACCACGCGAAC,2.18
2,ACTCGGAGGACAATGGTCAGAGCTACGCCAGTGA,-0.697
3,TCATATAGGTAAATGCTAGGCGAAAGTCCGATCT,0.812
4,CCTCAAAGTTCAACTAAGGTAACGTAAAGCACGC,4.88
5,TCATATAGCTAAAGGTGAAAGTCGAACGATATGA,0.865
6,TCGAGTAGGTGAGGGGCATTCAGAATGGCGTCGA,-0.0355
7,TCATAGAGGTAATACAGGTGAAAGTCGGCATCTA,1.07
8,ACTAGTTGGTCAGCTGAGGTCACACGCAATTCGG,4.46
9,CGAACTAGGTCAGAACAGGACAGCGAAGGATGAT,0.817
10,CGTCCAAGGTCAATGCTAGGTTAGTGAAAGCATT,4.02
11,AGTCAAAGTTCATTAGGTAACGTAAGATTCAGCT,4.72
12,CCTAATAGTTGACCATAAGGGCAACCGAAGCTCG,0.926
13,CAAACTAGTTCACAGAGGTCAAAGTCCGTGCGTA,7.47
14,CCGACTGGGGCAAAAGGTTACCATAAGCCAGCCC,1.08
15,TCTTGTAGATCAACAGGAGCTTAAGAAAGATCGA,-0.21
16,ACAGACAGGTGAGTGAATGTAACTCAGCTGGACG,-0.36
17,ATTATTAGTTGAGACGAGGGCAACCGATAGGTTG,1.29
18,AGAATGAGGATATACGTAGATCAGGGAAGAAAGT,-0.427

# Reference: the supplement of paper PMC6555819
